# The panel holds about 83,000 compounds, 20% with a hit somewhere; the sample as a whole holds those more often.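 96-well plates, one dose, 48 hours. Percent growth reported; active if below 10.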 Unmarked numbers belong to inactive results. Calls of active or inactive are those of the source.
# Legend:
# Test in all cases: NCI-60 one-dose screen, 48 h (100 = growth as untreated, 0 = no growth, -100 = all killed)
# Conditions in all cases: 10 µM unless noted
# [1] = system: NCI-H23 lung
# [2] = system: NCI-H226 lung
# [3] = system: NCI-H322M lung
# [4] = system: HOP-62 NSCLC
# [5] = system: NCI-H460 lung
# [6] = system: HOP-92 NSCLC
# [7] = system: NCI-H522 lung
# [8] = system: A549/ATCC NSCLC
# [9] = system: 786-0 renal
# [10] = system: COLO 205 colon
Structure (SMILES),growth [1],growth [2],growth [3] [%],growth [4],growth [5],growth [6],growth [7],growth [8],growth [9],growth [10]
O=C(Nc1ccc(Oc2cccc(Cl)c2)c(Cl)c1)c1cccnc1,47.9%,54.3%,47.1,38%,22.2%,61.3%,27.3%,36.8%,39.2%,15.4%
N#Cc1c(-c2ccc(Cl)cc2)c(C#N)c2c(C#N)c(N)nn2c1N,98.1%,86.8%,81.7,79.5%,86.9%,61%,64.8%,77.4%,86.6%,95.2%
COc1ccc(/C=C/C(=O)c2ccc(Nc3ccnc4cc(Cl)ccc34)cc2)cc1,76.2%,123%,131,72.3%,101%,37.9%,73.3%,103%,72.8%,117%
O=C(CN1CCOCC1)Nc1nc(-c2cc3ccccc3oc2=O)cs1,111%,88.2%,100,96.9%,103%,90.7%,98.7%,105%,103%,120%
CCOC(=O)c1csc(NC(=O)COc2ccc(/C=C3\Oc4ccccc4C3=O)cc2)n1,86.5%,108%,95.4,72.6%,95.4%,102%,55.1%,88.7%,68.4%,112%
Cc1[nH]c(=O)[nH]c(=O)c1Br,97.9%,108%,120,104%,105%,102%,111%,98.2%,107%,112%
CCn1cc(C(=O)NNC(=S)Nc2ccc(C)cc2)c(=O)c2ccc(C)nc21,102%,90.1%,80.4,108%,101%,95.1%,97.3%,91.6%,102%,116%
Clc1ccc2c(c1)C(c1c[nH]c3ccccc13)(c1c[nH]c3ccccc13)CCO2,93.5%,79.7%,90.8,46.4%,85.3%,43.1%,-62.7% (active),24.6%,80.8%,51.4%
CC1=C2[C@@H](CC1)[C@]1(C)O[C@@](C(C)C)(C[C@H]1OC(=O)[C@H](C)O)[C@H]2OC(=O)/C=C/c1ccccc1,90.7%,84.2%,85.9,80.9%,88.9%,55.9%,74%,66.9%,66.5%,98.8%
CCC(=O)Oc1ccc(-c2ccccc2)cc1Br,101%,96.1%,111,104%,98.8%,87.7%,108%,105%,105%,109%
CC(=O)N1N=C(c2ccc(C(F)(F)F)c(F)c2)CC1c1[nH]c(C)c(C(=O)NCC(F)(F)F)c1C (stereo not given),78.8%,56.3%,74.6,64.9%,52.1%,52.4%,94.8%,55.8%,13.1%,112%
N#CSc1c[nH]c2cccc(/C=C/C(=O)/C=C(/C=C/c3cccc4[nH]cc(SC#N)c34)OB(F)F)c12,-45.4% (active),-75.9% (active),53.7,-26.1% (active),4.16% (active),-62.1% (active),-65.2% (active),-8.65% (active),-51.6% (active),-60% (active)
O=C(/C=C(/C=C/c1ccc2[nH]ccc2c1)OB(F)F)/C=C/c1ccc2[nH]ccc2c1,-26.6% (active),-59.5% (active),27.5,-16.5% (active),0.421% (active),4.49% (active),-68.5% (active),-53.6% (active),-57.1% (active),-38.4% (active)
Cc1cc(C(=O)Nc2ncc(Cc3cccc(C(F)(F)F)c3)s2)c2ccccc2n1,51.6%,54.4%,59.3,31.8%,11.3%,28%,10.3%,24.7%,38%,19.2%
CC(=O)O[C@H]1CC2CCC3C(CC[C@@]4(C)C3C[C@H]([N+]3(C)CCCCC3)[C@@H]4OC(C)=O)[C@@]2(C)C[C@@H]1N1CCCCC1 (stereo not given in full),102%,106%,110,114%,111%,86.5%,95.8%,101%,106%,104%
CS(=O)(=O)c1ccc(-c2cnn3ccc(-c4cccc(S(=O)(=O)C5CC5)c4)nc23)cc1,56.8%,60.5%,57.9,48.7%,43.7%,41.9%,31.5%,45%,61.3%,64.3%
Cc1ccc(-c2nc([P+](c3ccccc3)(c3ccccc3)c3ccccc3)c(S(=O)(=O)c3ccc(C)cc3)o2)cc1,15%,46.9%,57.2,17.7%,4.75% (active),-7.71% (active),4.04% (active),27.5%,-18.7% (active),-38.1% (active)
COc1ccc(-c2noc(C(=O)O)c2-c2cc(OC)c(OC)c(OC)c2)cc1,39.9%,54.1%,48.9,36.6%,14.8%,54.9%,17.3%,43.4%,33.1%,6.75% (active)
O=C(CSc1nc2sc3c(c2c(=O)n1-c1ccccc1)CCCCC3)N/N=C/c1cccc([N+](=O)[O-])c1,54.4%,94.4%,79,53%,19.6%,73.2%,53.5%,27.8%,80.7%,89.1%
c1ccc(Cn2cc3c(c2)-c2oncc2CC3)cc1,46.6%,53%,60.4,21.1%,8.32% (active),65.4%,21.3%,23.2%,37.1%,15.9%
Clc1ccc(/C=N\N=C\c2ccc(Cl)c(Cl)c2)cc1Cl,84.9%,104%,102,95.8%,47.1%,88.6%,77.4%,87.2%,97.3%,90.8%
N#CC1=C(N)Oc2c(sc3c(Br)cccc23)C1c1ccc(Cl)cc1 (stereo not given),17.2%,39.7%,36.1,14.3%,8.2% (active),35.6%,-26.8% (active),1.31% (active),5.59% (active),-42.2% (active)
CNc1nnc2n(-c3ccccc3)c(=O)c3cnn(-c4ccccc4)c3n12,95.8%,93.6%,100,64.7%,106%,78.3%,41.8%,64.4%,74.7%,84.7%
CC(O)(c1ccccc1)C(c1ccccc1)C1CCCCN1 (stereo not given),107%,102%,88.5,99.3%,103%,90.3%,95.1%,88.1%,103%,103%
CCCNc1nc2ccccc2c2c1S(=O)(=O)c1ccc(Cl)cc1C2=O,24.7%,34.7%,32.7,9.66% (active),5.29% (active),-27.2% (active),-81.3% (active),19.6%,13.9%,-9.19% (active)

# — PubChem BioAssay (NCI)
